Assay outcomes: PubChem, several laboratories
Shown are actives, neighbours in structure and some others; about 28% of the full set was active somewhere.
PLK1 inh – inhibitors of human PLK1 kinase; P53350; recombinant PLK1 kinase, TR-FRET peptide phosphorylation; inhibition, % at 10 µM; 97,000 compounds, 0.53% hits;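 active = inhibition of 50% or more in the single-concentration screen; inactive = inhibition below 50%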;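 note: 0% = DMSO max control and 100% = H-89 dihydrochloride min control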
CYP2C9 activ – increases human cytochrome P450 2C9 activity. P11712. recombinant CYP2C9, luciferin-H conversion, luminescence; active compounds read high; factor 1 = untreated enzyme, 0 = blocked. activation factor at 5 µM. 96,000 compounds, 1.4% hits. AID 1024;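 active = activation factor of 2 or more for CYP2C9 at a 5 µM dose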;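 note: 0 = sulfaphenazole-blocked wells and 1 = vehicle-only wells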
Target sequence (P11712 whole entry, looked up): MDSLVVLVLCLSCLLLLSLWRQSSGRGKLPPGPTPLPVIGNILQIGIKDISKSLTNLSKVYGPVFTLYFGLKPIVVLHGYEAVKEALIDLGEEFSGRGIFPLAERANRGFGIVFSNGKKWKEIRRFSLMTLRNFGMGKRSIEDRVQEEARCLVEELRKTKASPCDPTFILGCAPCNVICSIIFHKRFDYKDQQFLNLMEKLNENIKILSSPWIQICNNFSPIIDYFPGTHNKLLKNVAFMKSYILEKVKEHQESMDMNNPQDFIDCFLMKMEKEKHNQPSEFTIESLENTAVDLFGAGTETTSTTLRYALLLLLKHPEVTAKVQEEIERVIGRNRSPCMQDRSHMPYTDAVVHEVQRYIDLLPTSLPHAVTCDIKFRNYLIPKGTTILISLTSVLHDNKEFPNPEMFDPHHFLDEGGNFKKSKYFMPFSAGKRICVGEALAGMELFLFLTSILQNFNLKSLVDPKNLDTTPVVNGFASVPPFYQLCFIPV
CYP2C19 act – activators of human cytochrome P450 2C19; recombinant CYP2C19, luciferin-H EGE luminescence; active compounds read high; 0 = fully inhibited enzyme, 1 = untreated enzyme; 96,000 tested, under 10 active; activation factor at 5 µM; AID 1025; P33261;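 active = activation factor of at least 2 at 5 µM in the primary screen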;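 note: 0 = wells with 2.5 mM tranylcypromine and 1 = vehicle-only wells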
CYP2C19 inh – human CYP2C19 inhibition; 96,000 compounds, 21% hits; P33261; AID 778; inhibition, % at 5 µM; CYP2C19 Supersomes, luciferin-H EGE luminescence, 30 min;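 active = CYP2C19 inhibition above a set limit at 5 µM in the primary screen, cut at about 50% in these data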;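 note: plate controls were negative control wells for no effect and 2.5 mM tranylcypromine positive control for full effect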
PLK1 PBD inh – Plk1 (human) PBD binding inhibition; P53350; Plk1 PBD phosphopeptide binding, fluorescence polarization; inhibition, %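 (tested at about 20 µM)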; 97,000 compounds, 0.13% hits; AID 693; in the data active = inhibition above about 34%, passing the limit was not always enough
CYP2C9 inhib – human CYP2C9 inhibition | P11712 | AID 777 | inhibition, % at 5 µM | CYP2C9 Supersomes, luciferin-H conversion, luminescence | 96,000 compounds, 20% hits;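 active = blocking of liver enzyme CYP2C9 beyond about 50% at 5 µM, limit read from the data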
The depositor's hits bear a star; x = no result shown.

SMILES	PLK1 inh	CYP2C9 activ	CYP2C19 act	CYP2C19 inh	PLK1 PBD inh	CYP2C9 inhib
COc1cccc(N2CCN(C(=O)CN(C)S(=O)(=O)c3ccc4c(c3)CCC(=O)N4)CC2)c1	-1	0.5	0.9	13	33	46
CCN(CC)CCNC(=O)c1ccc2c(=O)n(CCc3ccccc3)c(=O)[nH]c2c1	1	1	0.8	18	-10	-1
Cn1cccc1C(=O)OCC(=O)Nc1ccc2c(c1)CCC2	-6	0.9	0.8	20	10	7
COc1ccc(Cl)cc1NC(=O)c1cccnc1	-7	2.6*	1.1	-6	7	-157
COc1ccc(S(=O)(=O)N(CCCN2CCOCC2)Cc2ccc(OC)c(OC)c2)cc1	-1	0.8	0.1	89*	9	17
COC(=O)c1c(S(=O)(=O)NCc2ccccc2)sc(C(=O)O)c1C	-35	0.4	1.1	-11	-3	62*
CCc1ccc(NC(=O)Cn2c(=O)n(CCCC(=O)NCc3ccco3)c(=O)c3ccccc32)cc1	-1	0.7	0.9	10	-17	28
CCCc1cc(C(=O)Nc2sc(C)c(C)c2C(=O)OCC)no1	x	1.8	1.1	-13	x	-79
Cc1ccc2nc3c(cc(C#N)c(=N)n3CCCN3CCOCC3)c(=O)n2c1	-7	x	x	x	-21	x
Cc1ccc(N2C(=O)c3ccc(C(=O)N4CCOCC4)cc3C2=O)cc1C	-4	x	x	x	-20	x
Cc1ccc(NC(=O)c2ccccc2OCC(=O)c2ccccc2)cc1	-11	0.8	0.7	25	2	17
CCCc1nc2ccccc2c(C(=O)O)c1CC	-18	1	1	2	-11	1
CC12C=CC3(O1)C(C(=O)N(c1ccccc1)C3C(=O)NC1CCCC1)C2C(N)=O (stereo not given)	-9	x	x	x	9	x
O=C(NCCc1ccccc1)c1cccnc1	2	1	1	-1	4	-5
CCC(C)NC(=O)CS(=O)Cc1nc(-c2ccccc2C)oc1C (stereo not given)	-18	0.9	0.9	8	-11	8
Cc1cc(C)nc(SCNC(=O)c2ccc(F)cc2)n1	-4	1.3	0.4	62*	-17	-25
Cc1cc(C)c(NC(=O)c2ccc(CN3CCc4ccccc4C3)cc2)c(C)c1	-6	0.7	0.8	18	-17	27
CCCn1c(C)cc(=O)c2cc(NC(=O)c3ccccn3)ccc21	-16	1.1	1	-5	16	-10
Cc1ccc2c(c1)cc(CN(Cc1ccc3c(c1)OCO3)C(=O)c1cnccn1)c1nnnn12	-10	0.5	0.6	38	-39	48
CN(C)C(=O)N1CCCC(C(=O)NCc2ccccc2)C1 (stereo not given)	-16	1	0.4	57*	15	0
COc1ccc(NC(=O)N(Cc2cc3cc(OC)ccc3[nH]c2=O)CC2CCCO2)cc1 (stereo not given)	-3	0.8	1	-4	12	23
Cc1ccc(SCCC(=O)NCc2ccco2)cc1	-9	0.3	0.6	38	14	69*
COCC(=O)Nc1c(C(=O)Nc2cccc(OC)c2)oc2ccccc12	-4	0.4	0.9	11	-14	64*
COc1ccccc1NC(=O)C12CC3CC(C1)CC(c1ccc(C)cc1)(C3)C2	-8	1	0.4	57*	-17	-4
Cn1cnnc1SCC(=O)NC(=O)NC1CCCC1	x	0.9	0.7	27	x	9
SMILES	PLK1 inh	CYP2C9 activ	CYP2C19 act	CYP2C19 inh	PLK1 PBD inh	CYP2C9 inhib
CCCC(=O)NC(=S)Nc1ccc(NC(=O)c2cccs2)cc1	-3	0.2	0.5	52*	10	85*
COc1ccc(NS(=O)(=O)c2ccc(S(=O)(=O)N3CCCC3)cc2)cc1	-11	0.3	0.7	31	-1	69*
O=C(NCc1ccncc1)c1cccc(Cn2cc(Br)cn2)c1	10	0.1	0.1	88*	-22	90*
COCCn1c(SCC(=O)Nc2cccc(C)c2)nnc1C(C)C	-7	1.1	0.3	68*	-2	-10
CCc1ccc(-c2nn(-c3ccccc3)cc2C2SCC(=O)N2Cc2ccco2)cc1 (stereo not given)	-7	0.3	0.6	44	-21	67*
CCOC(=O)c1cc(NC(=O)c2ccc(Cl)cc2)c(=O)n2c1oc1ccc(Cl)cc12	-13	1	1	0	-20	1
